Inconclusive results are not listed. Activity calls are given as the source filed them. Calls come from the whole dose curve; as a rule, active = well fitted curve in the direction sought with a large enough effect; inconclusive = small, poorly fitted or top-dose-only effect, or another doubt; inactive = no such curve, though single readings can be large; an effect the other way counts as inactive or inconclusive.
Tests used:
[1] = MultiTox-Fluor Cytotoxicity Assay - LYMP1-002 - Live Cells (AID 955); conditions: LYMP1-002 lymphoblastoid live-cell protease fluorescence viability; series mostly up to 46.1 µM;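 note: cells exposed to compound for 16 hours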; note: potency is the fitted concentration of half-maximal effect
How it was run: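 Human lymphoblastoid LYMP1-002 cells, 2500/well, treated 16 h at 37 C in complete medium. Live-cell protease activity via GF-AFC fluorescence (Ex/Em 405/510) after 60 min reagent incubation; AC50 from Hill fits.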

[2] = MultiTox-Fluor Cytotoxicity Assay - LYMP1-002 - Dead Cells (AID 960); conditions: LYMP1-002 lymphoblastoid cells, dead-cell protease fluorescence; series mostly up to 46.1 µM; note: nearly all actives have a fitted effect of over 60% in size; note: potency is the fitted concentration of half-maximal effect
How it was run: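 Human lymphoblastoid LYMP1-002 cells, 2500/well, treated 16 h at 37 C; dead-cell protease cleavage of bis-AAF-R110 read by fluorescence (485/520); normalized to DMSO and 15 uM tetraoctylammonium bromide; AC50 from Hill fit.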

[3] = MultiTox-Fluor Cytotoxicity Assay - LYMP1-003 - Dead Cells (AID 961); conditions: LYMP1-003 lymphoblastoid cells, dead-cell protease fluorescence; series mostly up to 92.2 µM;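 note: cells exposed to compound for 16 h at 37 °C; nearly all actives have a fitted effect of over 70% in size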; note: potency is the fitted concentration of half-maximal effect
How it was run: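 Human lymphoblastoid LYMP1-003 cells (2500/well) were treated with compounds for 16 hr at 37 C in complete medium. Dead-cell protease release was read by bis-AAF-R110 fluorescence (Ex/Em 485/520). AC50 came from Hill fits, normalized to DMSO and 15 uM tetraoctylammonium bromide.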

[4] = MultiTox-Fluor Cytotoxicity Assay - LYMP1-003 - Live Cells (AID 962); conditions: LYMP1-003 lymphoblastoid cells, MultiTox-Fluor live-cell protease fluorescence; series mostly up to 92.2 µM;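 note: cells exposed to compound for 16 hours at 37 °C; cytotoxic hits lower the live-cell protease signal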
How it was run: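 LYMP1-003 lymphoblastoid cells, 2500/well in complete medium, treated 16 h at 37 C; live-cell protease cleavage of GF-AFC read by fluorescence (Ex/Em 405/510) after 60 min reagent; AC50 from Hill fits of concentration-response.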

[5] = Cell Viability - LYMP1-003 - Assay at 24 hr (AID 963); conditions: LYMP1-003 lymphoblastoid cell viability; series mostly up to 92.2 µM; note: potency is the fitted concentration of half-maximal effect
How it was run: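 Human lymphoblastoid LYMP1-003 cells, 2500/well, treated 24 h at 37 C in complete medium. Viability read as intracellular ATP by CellTiter-Glo luminescence after 30 min at room temperature; AC50 from Hill-equation fits of qHTS concentration-response.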

[6] = Cell Viability - LYMP1-003 - Assay at 40 hr (AID 964); conditions: LYMP1-003 lymphoblastoid viability; series mostly up to 92.2 µM; note: nearly all actives have a fitted effect of over 60% in size; note: potency is the fitted concentration of half-maximal effect
How it was run: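 LYMP1-003 human lymphoblastoid cells, 2500/well, preincubated 5 h at 37 C, then treated with compound for 40 h at 37 C. Intracellular ATP read by CellTiter-Glo luminescence after 30 min at room temperature; AC50 from Hill-equation fits.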

[7] = Cell Viability - LYMP2-003 (AID 965); conditions: LYMP2-003 lymphoblastoid cell viability; series mostly up to 92.2 µM;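 note: cells exposed to compounds for 24 h before reading; nearly all actives have a fitted effect of over 50% in size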; note: potency is the fitted concentration of half-maximal effect
How it was run: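 CellTiter-Glo luminescence (cellular ATP) after 24 h compound exposure at 37 C in complete medium; 2500 cells/well, 5 h settling beforehand. Concentration-response fitted to standard Hill equation for AC50. Tetraoctylammonium bromide served as positive control.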

[8] = Cell Viability - LYMP2-004 (AID 966); conditions: LYMP2-004 lymphoblastoid cell viability, qHTS; series mostly up to 92.2 µM; note: nearly all actives have a fitted effect of over 65% in size; note: potency is the fitted concentration of half-maximal effect
How it was run: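 Lymphoblastoid LYMP2-004 cells, 2500 per well, were preincubated for 5 hr and then treated with compound for 24 h at 37 C in complete medium. Viability was read as cellular ATP by CellTiter-Glo luminescence, and AC50 values were taken from Hill fits to concentration-response data.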

[9] = Cell Viability - LYMP2-005 (AID 967); conditions: LYMP2-005 lymphoblastoid cell viability; series mostly up to 92.2 µM
How it was run: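 Steps: seed 2500 LYMP2-005 cells/well, incubate 5 h at 37 C, add compound, incubate 24 h at 37 C, add CellTiter-Glo, wait 30 min at RT, read luminescence. Concentration-response data fitted to Hill equation for AC50.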

[10] = Cell Viability - LYMP2-009 (AID 968); conditions: LYMP2-009 lymphoblastoid cell viability; series mostly up to 92.2 µM; note: nearly all actives have a fitted effect of over 55% in size; note: potency is the fitted concentration of half-maximal effect
[11] = Cell Viability - LYMP2-011 (AID 969); conditions: LYMP2-011 lymphoblastoid cells viability; series mostly up to 92.2 µM; note: nearly all actives have a fitted effect of over 60% in size; note: potency is the fitted concentration of half-maximal effect
How it was run: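 2500 cells/well in complete medium, compound-treated 24 h at 37 C. Viability read as intracellular ATP by CellTiter-Glo luminescence after 30 min at room temperature. AC50 from Hill fits of qHTS concentration-response data.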

[12] = Cell Viability - LYMP2-013 (AID 970); conditions: LYMP2-013 lymphoblastoid cells viability; series mostly up to 92.2 µM; note: nearly all actives have a fitted effect of over 55% in size; note: potency is the fitted concentration of half-maximal effect
How it was run: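 Human lymphoblastoid LYMP2-013 cells, 2500/well, treated 24 h at 37 C in complete medium; viability as intracellular ATP by CellTiter-Glo luminescence after 30 min. AC50 from Hill fits of qHTS concentration-response.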

[13] = Cell Viability - LYMP2-015 (AID 971); conditions: LYMP2-015 lymphoblastoid cell viability; series mostly up to 92.2 µM; note: nearly all actives have a fitted effect of over 55% in size; note: potency is the fitted concentration of half-maximal effect
How it was run: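 LYMP2-015 human lymphoblastoid cells (2500/well) in complete medium, compound-treated 24 h at 37 C; viability read as cellular ATP by CellTiter-Glo luminescence after 30 min at room temperature. AC50 from Hill-equation fits of qHTS concentration-response data.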

[14] = Cell Viability - LYMP2-017 (AID 972); conditions: LYMP2-017 lymphoblastoid cell viability; series mostly up to 92.2 µM; note: nearly all actives have a fitted effect of over 55% in size; note: potency is the fitted concentration of half-maximal effect
How it was run: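 LYMP2-017 human lymphoblastoid cells (2500/well) settled 5 hr at 37 C, then exposed to compound 24 hr at 37 C in complete medium. Viability taken as intracellular ATP by CellTiter-Glo luminescence after 30 min at RT; AC50 from Hill fits.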

[15] = Cell Viability - LYMP2-019 (AID 973); conditions: LYMP2-019 lymphoblastoid cell line viability; series mostly up to 92.2 µM; note: nearly all actives have a fitted effect of over 55% in size; note: potency is the fitted concentration of half-maximal effect
How it was run: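 Human lymphoblastoid LYMP2-019 cells (2500/well) preincubated 5 h at 37 C, then treated 24 h at 37 C in complete medium. Viability by CellTiter-Glo ATP luminescence after 30 min at room temperature; AC50 from Hill fits.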

[16] = Cell Viability - LYMP2-021 (AID 974); conditions: LYMP2-021 lymphoblastoid cells viability; series mostly up to 92.2 µM; note: potency is the fitted concentration of half-maximal effect
How it was run: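 Human lymphoblastoid LYMP2-021 cells, 2500/well in complete medium, treated 24 hours at 37 C. Intracellular ATP by CellTiter-Glo luminescence (30 min, RT); AC50 from Hill fits of concentration-response.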

[17] = Cell Viability - LYMP2-023 (AID 975); conditions: LYMP2-023 lymphoblastoid cell viability; series mostly up to 92.2 µM; note: nearly all actives have a fitted effect of over 55% in size; note: potency is the fitted concentration of half-maximal effect
How it was run: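 LYMP2-023 human lymphoblastoid cells, 2500/well, preincubated 5 hr at 37 C, then compound-treated 24 hr at 37 C in complete medium. CellTiter-Glo luminescence (ATP) after 30 min at room temperature; AC50 from Hill-equation fits; tetraoctylammonium bromide positive control.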

[18] = Cell Viability - LYMP2-025 (AID 976); conditions: LYMP2-025 lymphoblastoid cell viability; series mostly up to 92.2 µM
How it was run: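 Human lymphoblastoid LYMP2-025 cells, 2500/well, exposed 24 h at 37 C in complete medium in 1536-well qHTS. Viability as cellular ATP by CellTiter-Glo luminescence; AC50 from Hill fits of concentration-response data.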

[19] = Cell Viability - LYMP2-002 (AID 977); conditions: LYMP2-002 lymphoblastoid cell viability, qHTS; series mostly up to 92.2 µM
How it was run: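 Luminescent ATP readout (CellTiter-Glo, 30 min room temperature) after 24 h compound exposure at 37 C of a human lymphoblastoid line, 2500 cells/well. AC50 values derived by standard Hill fitting of qHTS concentration-response data.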

[20] = Cell Viability - LYMP2-006 (AID 978); conditions: LYMP2-006 lymphoblastoid cell viability, qHTS; series mostly up to 92.2 µM; note: nearly all actives have a fitted effect of over 60% in size; note: potency is the fitted concentration of half-maximal effect
How it was run: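 qHTS, 1536-well; 2500 cells/well, 5 hr 37 C; cpd 24 hr 37 C; CellTiter-Glo 30 min RT; luminescence. Tetraoctylammonium bromide pos. ctrl. AC50 via Hill eqn.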

Measured: Potency

OCc1ccccc1
inactive: all assays above

OCl
inactive: all assays above

C[C@H](CCC(=O)O)[C@H]1CC[C@H]2[C@@H]3CC[C@@H]4C[C@H](O)CC[C@]4(C)[C@H]3C[C@H](O)[C@]12C
not listed: [2] | [9]
inactive: all other assays above

[O-][N+](=Nc1ccccc1)c1ccccc1
not listed: [7]
inactive: all other assays above

NC(N)=O
inactive: all assays above

Cc1ccc(S(=O)(=O)O)cc1C
inactive: all assays above

Nc1nccs1
inactive: all assays above

C=C1C(CCl)(CCl)C2(Cl)C(Cl)C(Cl)C1(Cl)C2(Cl)Cl (centres undefined)
inactive: [1] | [4]
active: [2] 31.6 µM | [3] 50.1 µM | [5] 50.1 µM | [7] 50.1 µM | [8] 39.8 µM | [10] 39.8 µM | [11] 50.1 µM | [12] 50.1 µM | [13] 39.8 µM | [14] 50.1 µM | [15] 39.8 µM | [16] 50.1 µM | [17] 50.1 µM | [20] 50.1 µM

C[C@H]1O[C@@H](O[C@H]2[C@@H](O)C[C@H](O[C@H]3[C@@H](O)C[C@H](O[C@H]4CC[C@@]5(C)[C@H](CC[C@@H]6[C@@H]5C[C@@H](O)[C@]5(C)[C@@H](C7=CC(=O)OC7)CC[C@]65O)C4)O[C@@H]3C)O[C@@H]2C)C[C@H](O)[C@@H]1O
active: [1] 501 nM | [3] 1.58 µM | [5] 0.251 µM | [6] 158 nM | [14] 0.251 µM

O.O.O.O.O.O.O.O=S(=O)([O-])[O-].[Co+2]
inactive: [1] | [3] | [4] | [5] | [7] | [12] | [14] | [17] | [18] | [20]

C/C=C/C=C/C(=O)O
inactive: all assays above

COC(=O)c1ccccc1O
inactive: all assays above

O=P(O)(O)O
not listed: [9]
inactive: all other assays above

CC/C=C\C/C=C\C/C=C\CCCCCCCC(=O)O
inactive: [1] | [2] | [3] | [4] | [5] | [19]
active: [7] 39.8 µM | [10] 50.1 µM | [13] 50.1 µM | [14] 50.1 µM | [15] 50.1 µM | [16] 50.1 µM

CC(C)O
inactive: all assays above

C[C@H](CCC(=O)O)[C@H]1CC[C@H]2[C@@H]3[C@H](O)C[C@@H]4C[C@H](O)CC[C@]4(C)[C@H]3C[C@H](O)[C@]12C
inactive: all assays above

c1ccc2ccccc2c1
inactive: all assays above

Cc1ncc[nH]1
inactive: all assays above

OCC(O)CO
inactive: all assays above

Source: PubChem BioAssay (NCATS)
